HCMV antiviral = human cytomegalovirus inhibition; HFF cells, HCMV-luciferase reporter, 72 h; active compounds read low; activity change, negative = inhibition, % at 57.5 µM; 410,000 tested, 4.5% active; in the data active means activity change below about -60%; inconclusive means no clear call, values can overlap the other calls; inactive means above about -39%
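After 16 h attachment at 37C, HFF cells received test compound and HCMV-luciferase (1 PFU/cell); reporter luminescence read 72 h later, data normalized against buffer-only and known inhibitor Salinomycin.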
Cycloheximide cs = counter-screen for Shiga toxin inhibitors: cycloheximide protein synthesis inhibition. cell reporter, cycloheximide protein synthesis inhibition counterscreen. max response, %. 300,000 tested, 12% active. AID 2314; in the data active means max response mostly above about 13%, no sharp cut-off; inactive means mostly below about 14%; further: read at 38.3 µM for the half of the compounds with a filed dose
Pf growth 48h = P. falciparum growth inhibition at 48 hours (one generation); 310,000 tested, 5.9% active; P. falciparum luciferase growth in erythrocytes, 48 h; Potency, µM (titrated, usually from 28.7 µM), actives largely listed as inhibitors
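Parasite viability was followed by luminescence of a genomically integrated firefly luciferase. Cultures held 0.1% parasitemia at 2% hematocrit (final), incubated under 5% CO2 at 37 C.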
Pf growth 96h = inhibits malaria parasite growth, 96 h | Potency, µM (top dose mostly 28.7 µM), hits mostly inhibitors | AID 504834 | 320,000 tested, 6.9% active | P. falciparum luciferase reporter growth, 96 h
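Two-generation exposure (96 h) targets delayed-death phenotype. Reporter parasites carrying integrated firefly luciferase, in red cells at 2% hematocrit and 0.05% parasitemia final, kept at 37 C, 5% CO2; luminescence loss indicates inhibition.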
Shiga inhibitor = Shiga toxin inhibition; Vero cells, Shiga toxin protein synthesis inhibition reporter; inhibition, % at 38.7 µM; 290,000 tested, 9.2% active; AID 2315; in the data active means inhibition mostly above about 28%, no sharp cut-off; inactive means mostly below about 43%
Hits are given with their value; . = inactive; ? = inconclusive; / = no result given; + = active, no number. Most compounds without a hit are left out; they make up all but 20% or so of the library. Unless noted, the call rests on the fitted dose curve; in most records, active means well fitted inhibition curve with a large enough effect; inconclusive means small, poorly fitted or top-dose-only effect, or another doubt; inactive means no such curve, though single readings can be large or run the other way.

SMILES	HCMV antiviral	Cycloheximide cs	Pf growth 48h	Pf growth 96h	Shiga inhibitor
CN(Cc1ccc2ccccc2c1)C(=O)c1ccc(C(F)(F)F)cc1	-62.5	.	.	.	.
CC(=O)N1c2ccc(S(=O)(=O)NCC3CCC(C(=O)NC(C)(C)C)CC3)cc2CC1C (stereo not given)	.	/	/	/	/
CCOC(=O)N1CCc2c(sc3c2c(=O)n(Cc2ccccc2)c(=O)n3CC(=O)Nc2cccc(CC)c2)C1	.	/	/	/	/
Cc1noc(C)c1COC(=O)c1ccc2c(c1)OCO2	.	.	/	7.4µM	.
CCOc1ccc(C(=O)Nc2nc(C)c(C(=O)OC)s2)cc1	.	35	.	.	51
O=[N+]([O-])c1ccc(N/N=C/c2c[nH]c3ccccc23)cc1	.	26	.	?	61
CN1CCN(C(CNC(=O)C(=O)Nc2ccccc2)c2ccc3c(c2)OCO3)CC1 (stereo not given)	.	/	/	/	/
Cc1ccc(-n2c(O)c(C=NC3CCS(=O)(=O)C3)c3ccccc3c2=O)cc1 (stereo not given)	.	.	?	?	.
CSCCC(NC(=O)c1ccco1)C(=O)Nc1ccc(C)cn1 (stereo not given)	.	/	.	.	/
Fc1ccc(-c2nnc(SCc3cccnc3)o2)cc1	.	26	.	.	66
COCCn1c(N/N=C(C)/C=C/c2ccccc2)nc2c1c(=O)[nH]c(=O)n2C	/	.	.	?	.
O=C(CSc1nnnn1C1CCCC1)Nc1ccc2c(c1)OCO2	.	.	.	?	.
O=C(NCCc1ccccc1)c1ccc(-n2cnnn2)cc1	.	47	.	.	61
O=C1CCCC2=C1C(c1cccs1)Nc1ccc3ncccc3c12 (stereo not given)	.	.	.	.	.
COc1ccc(-c2noc(CNC(=O)c3ccoc3C)n2)cc1OC	.	.	.	.	.
O=C(O)c1ccc(S(=O)(=O)NC2CCCCCC2)cc1	.	.	.	12µM	.
O=C(O)c1cccc(NN=C2c3ccccc3-c3ccccc32)c1	?	41.6	.	.	84.1
CCOc1cc(C)c(C(C)C)cc1S(=O)(=O)n1ccnc1CC	.	/	/	/	/
O=C(NC1=NCCS1)c1cc(-c2ccc(-c3ccccc3)cc2)nc2ccccc12	.	24	.	.	.
CCOc1ccc(NC(=O)NCc2ccccn2)cc1	.	.	.	.	.
CC(c1ccccc1)n1cc(C(=O)NCc2ccncc2)nn1 (stereo not given)	.	.	.	.	.
O=C(NCc1ccc(Cl)cc1)NC1COc2ccccc2C1 (stereo not given)	.	/	/	/	/
C[C@@H]1C(=O)N(S(=O)(=O)c2ccc([N+](=O)[O-])cc2)[C@H]1c1ccccc1	/	.	/	/	.
O=C(c1cc2nc(-c3ccc(F)cc3)cc(C(F)(F)F)n2n1)N1CCCCC1c1cccnc1 (stereo not given)	-89.9	.	3.7µM	.	.
COc1cc(/C=c2\s/c(=C\C(=O)C(C)(C)C)[nH]c2=O)cc(OC)c1OC	.	.	?	?	.
SMILES	HCMV antiviral	Cycloheximide cs	Pf growth 48h	Pf growth 96h	Shiga inhibitor
C=CCN=c1scc(-c2ccc3c(c2)NC(=O)CO3)n1/N=C(\C)c1ccccn1	-95	.	?	?	.
N=C1S/C(=C\c2ccccc2F)C(=O)N1c1ccc(F)cc1	.	.	.	.	.
COc1cccc(C(=O)NC(=S)Nc2ccccc2N2CCCC2)c1	.	17	?	?	.
COc1ccc(-c2c(-c3cc(OC)cc(OC)c3)n(C)c3ccc(-c4ccc(S(N)(=O)=O)cc4)cc23)cc1	.	/	13µM	?	/
CCc1cccc(NC(=O)CCc2c(C)nn(-c3ccc(N4CCOCC4)nn3)c2C)c1	.	26	?	.	.
COc1ccc(C(=O)Nc2cc(C(F)(F)F)ccc2-n2cncn2)cc1	.	.	/	?	.
CCCc1cc(=O)n2[nH]cc(-c3ccc(Cl)cc3)c2n1	-96	.	?	?	.
COc1ccc(CCN(Cc2ccccn2)C(=S)Nc2ccccc2F)cc1OC	.	.	.	.	.
COc1cccc(/C=C/c2nc3ccccc3c(=O)n2-c2ccc(C)c(C)c2)c1OC	.	/	/	/	/
O=C1C=C(c2cccc3c2oc2ccccc23)C[C@@H](c2ccc(F)cc2)C1	.	/	2.33µM	.	/
CCOC(=O)c1sc2nc[nH]c(=O)c2c1C	.	.	/	.	.
COc1cc(/C=N/Nc2ccccc2C(F)(F)F)ccc1O	.	33	.	?	69
CN(Cc1ccc(OCC(O)CN2CCCCC2)cc1)Cc1ccnc2ccccc12 (stereo not given)	-65.8	.	11.7µM	.	.
N#C/C(=C(/O)c1ccc([N+](=O)[O-])o1)c1nc2ccccc2[nH]1	-74	.	.	.	.
O=C1NC(c2ccccc2)=C(c2nc3ccccc3s2)C(c2ccccc2)N1 (stereo not given)	.	.	?	8.28µM	.
Cc1n[nH]c(=S)n(/N=C/c2cccs2)c1=O	.	.	0.928µM	?	.
O=C(Nc1ccc(Cl)c([N+](=O)[O-])c1)C(Sc1ccccc1)c1ccccc1 (stereo not given)	-102.3	.	13.1µM	?	.
CC(C)c1ccc(/C=C2\SC(=S)N(CC(=O)NCCCN3CCOCC3)C2=O)cc1	.	39.1	.	.	.
CN(C)C1(CNC(=O)c2cccc(S(=O)(=O)Nc3ccc(Br)cc3)c2)CCCCC1	.	/	?	?	/
O=C(CSc1nc2ccccc2s1)N1c2ccccc2Sc2ccc(C(F)(F)F)cc21	.	.	15µM	?	.
COc1ccc(CNC(=O)c2nc(SCc3ccc(C)cc3)ncc2Cl)cc1	-70	/	/	/	/
CCCCC1=NN2CCS(=O)(=O)N=C2S1	.	.	.	.	.
CCc1nc2ccc(C(=O)N(C)CC(=O)Nc3cccc(F)c3)cc2nc1CC	.	/	?	?	/
Cc1ccc(-n2ncc3c(Nc4ccc5c(c4)OCCO5)ncnc32)cc1C	.	/	/	/	/
CCOC(=O)[C@]12CCC=C1N(Cc1ccco1)C(=O)[C@H](CC(=O)NCCCN1CCCC1=O)C2	.	/	/	/	/
SMILES	HCMV antiviral	Cycloheximide cs	Pf growth 48h	Pf growth 96h	Shiga inhibitor
O=C(COC(=O)c1ccc[nH]c1=O)Nc1ccc(N2CCCCC2)cc1	-75	/	/	/	/
C/C(=N\O)C(C)Oc1ccc(Cl)cc1 (stereo not given)	.	.	.	.	.
O=C(C1CCCN1S(=O)(=O)c1ccc(Cl)cc1)N1CCCCC1 (stereo not given)	.	.	.	.	.
Cc1ccc(C(=O)Nc2ccc3oc(-c4cccnc4)nc3c2)c(Cl)c1	.	/	/	/	/
Nc1nnc(SCC(=O)Nc2ccc3c(c2)OCCO3)s1	.	.	.	/	.
O=C(CSC1=Nc2ccccc2C2=NC(Cc3c[nH]c4ccccc34)C(=O)N12)NC1CCCCC1 (stereo not given)	.	.	/	/	.
COCCNC(=S)Nc1cc(OC)c(NC(=O)c2ccco2)cc1OC	.	22	.	.	.
O=C(CN1CCCC1)Nc1ccc(Cl)cc1C(F)(F)F	.	.	.	.	.
O=C(NCCc1ccccc1)c1ccc2c(c1)N(Cc1ccc(Cl)cc1)C(=O)CS2	.	/	/	/	/
CC(=O)/C(=N\Nc1ccccc1)Sc1nnc(-c2ccccc2)n1-c1ccccc1	.	.	.	?	.
O=C(CCCCCn1c(=S)[nH]c2ccc(N3CCOCC3)cc2c1=O)NCc1ccccc1	.	.	.	?	.
CCC(=O)Nc1nonc1-c1nc2ccccc2n1Cc1cccc2ccccc12	-104	.	?	5.2µM	.
COc1cc(NC(=O)C2CCN(c3nc4ccccc4nc3C(F)(F)F)CC2)cc(OC)c1	.	/	/	/	/
